Screening data: PubChem BioAssay, several laboratories
CSC inhib: cancer stem cell viability inhibitors, primary screen, luminescence | cancer stem cell-like cells viability | inhibition, % at 7.5 µM | hit rate 1.1% among 300,000 | AID 2717, 2010; in the data active = inhibition above about 75%; tested in HMLE shEcad cells
Shn3 inh set2: reduction of Shn3 3'UTR firefly luciferase signal, primary screen, Schnurri-3 inhibitor project, cell-based, Clone20 osteoblasts, set 2. hit rate 0.52% among 360,000. inhibition, % at 12.5 µM. Clone20 osteoblast Shn3 3'UTR firefly luciferase, 24 h;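 active = mean inhibition of at least 75% with every replicate also reaching 75%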;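 note: 0% = median of neutral control wells and 100% = pilot-screen positive control compound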
Beta apoptosis: inhibitors of cytokine-induced beta cell apoptosis, primary screen, luminescence; INS-1E cytokine-induced death, ATP luminescence, 48 h; percent of positive-control rescue, neutral wells zero; AID 435005, 2010; protection from apoptosis, % (no concentration beside the values); hit rate 0.8% among 300,000;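 active = Every replicate reaches about 75%, or at least half do and their mean reaches it too, limit read from the data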;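 note: 0% = cytokine-treated negative control wells and 100% = positive control rescue; higher means more ATP so stronger rescue from cytokine killing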
Gli-Sufu block: Gli-Sufu pathway antagonists, primary screen, luciferase luminescence, Sufu-KO-LIGHT cells, uHTS; Sufu-KO-LIGHT fibroblasts, Gli luciferase reporter luminescence; inhibition, % at 5 µM; hit rate 0.74% among 340,000; AID 588413, 2011;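 active = inhibition above about 55%, limit read from the data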;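 note: 0% = DMSO-treated cells and 100% = wells with medium but no cells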
PAX8 inh HTS: inhibitors of PAX8-driven TPO luciferase reporter, primary screen, RMG-I cells, single concentration | SteadyGlo, 24 h | inhibition, % at 12.6 µM | hit rate 1.2% among 360,000 | AID 652154, 2013;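 active = mean replicate inhibition at least 60% with every replicate also reaching 60%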;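 note: luciferase light reporting Pax8 driven TPO promoter activity; plate controls were median of neutral control wells for no effect and mitoxantrone controls for full effect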
Mdm2-MdmX inh: inhibitors of human Mdm2-MdmX association, primary screen, cell-based, luminescence, split luciferase, SaOS-2, uHTS. Protein Mdm4 (Homo sapiens) + E3 ubiquitin-protein ligase Mdm2 (Homo sapiens), …. SaOS-2 split-luciferase Mdm2/MdmX complementation. inhibition, % at 8 µM. hit rate 3% among 330,000. AID 485346, 2010;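 active = inhibition of at least 50% at 8 µM in the primary screen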
Gli-Sufu confirm: Gli-SUFU pathway antagonists, confirmation, single concentration, luciferase luminescence, Sufu-KO-LIGHT cells; shares compounds with Gli-Sufu block; Gli luciferase reporter; inhibition, % at 5 µM; hit rate 40% among 2,500; AID 602428, 2012;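 active = mean inhibition at 5 µM reaching about 45%, limit read from the data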;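 note: plate controls were DMSO-treated cells for no effect and wells lacking cells for full effect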
SufuKO cytotox: cytotoxicity in Sufu-KO-LIGHT cells, confirmation, cytotoxicity control for Gli-SUFU antagonist project, cell-based, ATP luminescence, single concentration. shares compounds with Gli-Sufu block. cytotoxicity, % at 5 µM. hit rate 32% among 2,500. AID 651994, 2013;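 active = mean cytotoxicity at 5 µM above about 25%, limit read from the data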;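 note: cells exposed to compound overnight for roughly 16 to 18 hours; plate controls were DMSO wells with cells for no effect and medium without cells for full effect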
Wnt3a cs: Wnt3a reporter signal inhibition, confirmation, counter-screen for Gli-SUFU antagonist project, Wnt-LIGHT cells, luminescence, single concentration; shares compounds with Gli-Sufu block; Wnt3a-driven luciferase reporter; inhibition, % at 6.25 µM; hit rate 20% among 2,500;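 active = mean inhibition above about 25%, limit read from the data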
* = called active by the depositor; x = not tested or not shown. In the library only some 4% were active in any assay of this set; here they are far more common.

SMILES	CSC inhib	Shn3 inh set2	Beta apoptosis	Gli-Sufu block	PAX8 inh HTS	Mdm2-MdmX inh	Gli-Sufu confirm	SufuKO cytotox	Wnt3a cs
O=C(O)c1ccc(N/N=C/c2ccc3nccnc3c2)cc1	27	80	5	55*	119*	19	59*	35*	101*
COC(=O)c1[nH]c2c(c1C)C(=O)CC(c1cc(OC)ccc1OC)C2 (stereo not drawn)	55	15	8	41	21	48	x	x	x
Cc1ccc(S(=O)(=O)NCc2ccncc2)c(C)c1C	-11	68	116*	76*	20	11	74*	28*	37*
CO[C@@H]1CN(C)C(=O)c2ccc(NC(=O)c3cnccn3)cc2OC[C@@H](C)N(CCc2ccccc2)C[C@H]1C	x	x	x	x	15	x	x	x	x
C[C@H](CO)N1C[C@H](C)[C@H](CN(C)S(C)(=O)=O)OCCCC[C@H](C)Oc2ccc(NC(=O)Cc3ccccc3)cc2C1=O	x	x	x	x	6	x	x	x	x
Cc1cc(NC(=O)CSc2nc3cc(Cl)ccc3c(=O)n2CC(C)C)no1	2	x	-1	x	x	1	x	x	x
CN1/C(=C\C(=O)COC(=O)c2ccc(O)c(O)c2)C(C)(C)c2ccccc21	28	x	95*	65*	38	30	64*	26*	75*
CSc1nc(N)nc2c1ncn2CC(=O)N1CCN(Cc2c(C)cc(C)cc2C)CC1	x	89*	100*	51	-29	43	62*	27*	44*
O=S(=O)(c1cc(C(F)(F)F)ccc1Cl)N1CCN(c2ncnc3ccccc23)CC1	x	69	x	61*	28	36	61*	19	44*
C[C@H](CO)N1C[C@H](C)[C@H](CN(C)C)Oc2ccc(NC(=O)Cc3cn(C)c4ccccc34)cc2C1=O	x	x	x	x	-16	x	x	x	x
C[C@H](CO)N1C[C@H](C)[C@@H](CN(C)C(=O)CCCN(C)C)OCCCC[C@H](C)Oc2ccc(NC(=O)CCCN(C)C)cc2C1=O	x	x	x	x	-17	x	x	x	x
C[C@H](O)C#Cc1cnc2c(c1)C(=O)N([C@H](C)CO)C[C@@H](C)[C@@H](CN(C)C(=O)CN1CCOCC1)O2	x	x	x	x	-13	x	x	x	x
Clc1cccc(CN2C3=NCCCN3c3ccccc32)c1	-11	-4	0	56*	-29	13	19	24	-38
O=C(c1ccco1)N1CCN(C(=O)c2cc(-c3ccncc3)nc3ccc(Br)cc23)CC1	17	3	3	13	x	2	x	x	x
CCOC(=O)NC1CCc2cc(OC)c(OC)c(OC)c2-c2ccc(OC)c(=O)cc21 (stereo not drawn)	x	-26	x	63*	73*	x	57*	57*	9
O=C(O)C[C@H]1C=C[C@@H](NC(=O)c2ccncc2)[C@H](CO)O1	x	x	x	x	-21	x	x	x	x
CCN(CC)C(=O)c1ccc(/C=C/c2c[nH]c3ccccc23)[n+](C)c1	14	-25	0	2	-24	-4	x	x	x
C[C@H](CO)N1C[C@H](C)[C@@H](CN(C)Cc2ccc(Cl)c(Cl)c2)Oc2ccc(NC(=O)c3ccncc3)cc2C1=O	x	x	x	x	-14	x	x	x	x
O=C(c1ccc(F)cc1)N1CC(=O)N2[C@H](CO)[C@H](c3ccc(C#CC4CCCCC4)cc3)[C@H]2C1	x	x	x	x	-12	x	x	x	x
CCn1c(-c2ccsc2)nc2c1c(=O)[nH]c(=O)n2Cc1ccccc1	-18	4	3	62*	11	22	27	1	-8
COc1ccc(C(=O)Oc2c(C)occc2=O)cc1OC	-9	11	-4	4	x	16	x	x	x
